Measured values from PubChem BioAssay (NCI).
This is part of a sample that, as a whole, favours compounds with a hit. Of some 83,000 tested, about 20% had one in any assay.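 Negative percent growth values reflect cell death: -40 means 40% of the cells present at the start died, and -100 means all died.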 A number with no mark means an inactive call. Activity calls are given as the source filed them. How the source made its calls: active means growth percent below 10; inactive means the rest.

Key:
Experiment in all cases: NCI-60 one-dose screen, 48 h (100 = growth as untreated, 0 = no growth, -100 = all killed)
Settings in all cases: 10 µM unless noted
NCI-H23 lung = test system: NCI-H23 lung
NCI-H226 lung = test system: NCI-H226 lung
NCI-H322M lung = test system: NCI-H322M lung
HOP-62 NSCLC = test system: HOP-62 NSCLC
NCI-H460 lung = test system: NCI-H460 lung
HOP-92 NSCLC = test system: HOP-92 NSCLC
NCI-H522 lung = test system: NCI-H522 lung
A549/ATCC NSCLC = test system: A549/ATCC NSCLC
786-0 renal = test system: 786-0 renal
COLO 205 colon = test system: COLO 205 colon
DU-145 prostate = test system: DU-145 prostate
MALME-3M melanoma = test system: MALME-3M melanoma
MDA-MB-231 breast = test system: MDA-MB-231 breast
RXF 393 renal = test system: RXF 393 renal
SF-268 CNS = test system: SF-268 CNS
SF-295 CNS = test system: SF-295 CNS
SF-539 CNS = test system: SF-539 CNS
UACC-257 melanoma = test system: UACC-257 melanoma
M14 melanoma = test system: M14 melanoma
K-562 leukemia = test system: K-562 leukemia

Row | Structure (SMILES) | growth (NCI-H23 lung) [%] | growth (NCI-H226 lung) [%] | growth (NCI-H322M lung) [%] | growth (HOP-62 NSCLC) [%] | growth (NCI-H460 lung) [%] | growth (HOP-92 NSCLC) [%] | growth (NCI-H522 lung) | growth (A549/ATCC NSCLC) [%] | growth (786-0 renal) [%] | growth (COLO 205 colon) [%] | growth (DU-145 prostate) [%] | growth (MALME-3M melanoma) [%] | growth (MDA-MB-231 breast) [%] | growth (RXF 393 renal) [%] | growth (SF-268 CNS) [%] | growth (SF-295 CNS) [%] | growth (SF-539 CNS) [%] | growth (UACC-257 melanoma) [%] | growth (M14 melanoma) [%] | growth (K-562 leukemia) [%]
1 | CC(=O)Oc1cccc(S(=O)(=O)n2cc(C(=O)C(=O)Nc3ccncc3)c3ccccc32)c1 | 62.6 | 73.6 | 92.3 | 87.2 | 82.1 | 70.5 | 63.9% | 72.7 | 91.2 | 100 | 104 | 90.4 | 66.1 | 90.8 | 103 | 58.5 | 86.7 | 93.9 | 102 | –
2 | Cc1ccc2nc(Cl)cc(=O)n2c1 | 107 | 108 | 116 | 100 | 113 | 104 | 116% | 113 | 100 | 108 | 124 | 135 | 111 | 117 | 114 | 113 | – | 112 | 104 | –
3 | O=[N+]([O-])c1ccc(/C=C/C2(CCl)OCCO2)cc1 | 90.9 | 101 | 152 | 116 | 117 | 84.2 | -15.3% (active) | 105 | 85.6 | 107 | 114 | – | 114 | 104 | 115 | – | 104 | 93.6 | 95.2 | 65.7
4 | Cc1ccc2ccccc2c1C[n+]1ccccc1 | 86.5 | 99.3 | 109 | 84.8 | 114 | 79.3 | 100% | 99.1 | 102 | 112 | 117 | 108 | 77.8 | 105 | 106 | 101 | 105 | 113 | 111 | –
5 | O=C(/C=C/c1ccccc1)c1cccc(O)c1 | 96.7 | 109 | 113 | 103 | 110 | 82.8 | 116% | 86 | 94.2 | 107 | 56.4 | 101 | – | 107 | 85 | 96.8 | – | 99.5 | 68.1 | 51.3
6 | O=S1(=O)CCC(N(/N=C/c2ccco2)c2ccccc2)C1 (stereo unspecified) | 102 | 104 | 102 | 104 | 107 | 96.5 | 95.5% | 97.9 | 103 | 117 | 111 | – | 112 | 109 | 102 | – | 98.1 | 95.1 | 100 | 123
7 | CCCCOc1ccc(/C=C2/SC(N3CCCC3)=NC2=O)cc1 | 98.8 | 85.5 | 98.8 | 99.3 | 99 | 86.8 | 82.4% | 94.7 | – | 104 | 80.9 | 97.9 | 95.6 | 90.9 | 98.7 | 93.8 | 87.9 | 102 | 95.4 | 82
8 | CC(=O)Nc1nc(N)nc(NC(C)=O)c1N=O | 95.3 | 105 | 140 | 106 | 123 | 108 | 101% | 107 | 106 | 116 | 107 | – | 114 | 135 | 98.7 | – | 105 | 113 | 104 | 124
9 | Cc1c(C(N)=O)sc2c1c(=O)n(Cc1ccccc1)c1nnc(Nc3ccccc3)n21 | 101 | 106 | 105 | 89.1 | 119 | 101 | 87.1% | 94.4 | 105 | 101 | 89.3 | 110 | 105 | 113 | 101 | 104 | 100 | 92.3 | 101 | –
